Experimental data reported in PubChem BioAssay (Tox21).
Values joined by “and” are separate entries in the source; they are usually repeats but may differ in a detail not shown here. Equal entries are not always repeated. Inconclusive results are not listed. The source holds several records for some structures; these can differ, active in one and inactive in another. Active and inactive are the calls of the source. Unless noted, calls follow the shape of the dose curve; as a rule, active = well fitted curve in the direction sought with a large enough effect in the repeat runs; inconclusive = weak or mixed curves; inactive = no such curve, though single readings can be large; an effect the other way counts as inactive or inconclusive.

Legend:
[1] = qHTS assay to identify small molecule agonists of the RXR signaling pathway - cell viability counter screen (AID 1159529); also: nearly all actives have a fitted effect of over 50% in size; also: potency is read from the fitted curve at half-maximal effect
Summary of the method: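 Steps: seed RXR-alpha-UAS-bla HEK 293T cells in assay medium containing 2% charcoal-stripped FBS; incubate 5 hr; add compounds in DMSO; incubate 16 hr at 37 C; after the bla read, add CellTiter-Glo and read luminescence at 30 min.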

[2] = qHTS assay to identify small molecule antagonists of the retinoid acid receptor (RAR) signaling pathway - cell viability counter screen (AID 1159551); also: nearly all actives have a fitted effect of over 35% in size; also: potency is read from the fitted curve at half-maximal effect
Summary of the method: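 C3RL4 RARE-luciferase line; cpds + retinol 1 uM final, 6 h, 37 C/5% CO2; CellTiter-Glo ATP luminescence, 30 min RT.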

[3] = qHTS assay to identify small molecule antagonists of the retinoic acid receptor (RAR) signaling pathway (AID 1159552; also: nearly all actives have a fitted effect of over 50% in size; also: potency is read from the fitted curve at half-maximal effect)
Summary of the method: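 Retinol at 1 uM final stimulated RARE-luciferase expression in C3RL4 cells exposed to test compounds for 6 hr at 37 C. Reduced luminescence, read 30 min after detection reagent, indicated pathway antagonism.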

[4] = qHTS assay to identify small molecule agonists of the retinoic acid receptor (RAR) signaling pathway (AID 1159553); settings: C3RL4 RARE luciferase reporter, agonist, 6 h; activation: at 73.3 µM (top of the series) unless noted; also: potency is read from the fitted curve at half-maximal effect
Summary of the method: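 RARE-luc C3RL4 cells; overnight attachment 37 C/5% CO2; compound (DMSO) 6 hr; luciferase reagent, 30 min RT; luminescence read-out.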

[5] = qHTS assay to identify small molecule antagonists of the estrogen related receptor (ERR) signaling pathway (AID 1224819;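 also: luminescence from an ERR-driven luciferase reporter measured with One-Glo reagent; nearly all actives have a fitted effect of over 50% in size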)
Summary of the method: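 Luminescence readout (One-Glo, 30 min, RT) of ERR cell line after 18 h compound exposure at 37 C; cells seeded 2,000/well, pre-incubated 6 h, compounds pinned from DMSO stocks.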

[6] = qHTS assay to identify small molecule agonists of the estrogen related receptor (ERR) signaling pathway (AID 1224820)
Summary of the method: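 An ERR cell line provided by NTP was seeded at 2,000 cells per well and allowed to settle for 6 h before compounds in DMSO were added. After 18 h at 37 C, luciferase activity was measured by One-Glo luminescence.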

[7] = system: estrogen-related receptor alpha (ERRalpha) with PGC-1alpha coactivator, human; assay: qHTS assay to identify small molecule antagonists of the estrogen related receptor signaling pathway with the pleiotropic PPARgamma coactivator (PGC) (AID 1224821; calls by dose curve;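 also: lower luminescence signal means antagonism of PGC/ERR signalling; nearly all actives have a fitted effect of over 50% in size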)
Summary of the method: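 A PGC/ERR cell line supplied by NTP is seeded, allowed 6 h at 37 C, and treated with test compounds in DMSO for 18 h. Signal is then measured as luciferase luminescence using One-Glo.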

[8] = qHTS assay to identify small molecule antagonists of the estrogen related receptor signaling pathway with the pleiotropic PPARgamma coactivator (PGC) cell viability counter screen (AID 1224822)
Summary of the method: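 Fluorescence read-out of CellTiter-Fluor after 30 min at 37 C; PGC/ERR cells, 2,000 per well, had been exposed to DMSO-dissolved compounds for 17.5 h following a 6 h pre-incubation.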

[9] = qHTS assay to identify small molecule agonists of the estrogen related receptor signaling pathway with the pleiotropic PPARgamma coactivator (PGC) (AID 1224823)
Summary of the method: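 Compounds dissolved in DMSO are added by pin tool to PGC/ERR cells that have settled for 6 h, and incubation continues 18 h at 37 C. Reporter output is measured as One-Glo luminescence.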

[10] = qHTS assay to identify small molecule antagonists of the estrogen related receptor (ERR) signaling pathway from Tox21 library - cell viability counter screen (AID 1224834); also: nearly all actives have a fitted effect of over 30% in size; also: potency is read from the fitted curve at half-maximal effect
Summary of the method: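 Multiplexed viability counter screen in ERR cells: 17.5 h compound exposure at 37 C, CellTiter-Fluor added, 30 min at 37 C/5% CO2, fluorescence read.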

[11] = qHTS assay to identify small molecule agonists of the constitutive androstane receptor (CAR) signaling pathway - cell viability counter screen (AID 1224836); also: nearly all actives have a fitted effect of over 45% in size
Summary of the method: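 Cells were seeded and incubated 4 hrs. Compounds were added across 15 concentrations together with PK11195 at 0.75 uM final. Plates were incubated 23 hrs at 37 C. CellTiter-Fluor was added and fluorescence measured.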

[12] = qHTS assay to identify small molecule antagonists of the constitutive androstane receptor (CAR) signaling pathway - cell viability counter screen (AID 1224837); also: nearly all actives have a fitted effect of over 45% in size; also: potency is read from the fitted curve at half-maximal effect
Summary of the method: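 Read-out: CellTiter-Fluor fluorescence after 23 hr at 37 C/5% CO2. Cells: HepG2 double-stable for hCAR and CYP2B6-2.2kb. Compounds tested at 15 concentrations in the presence of CITCO, final concentration 50 nM.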

[13] = biological target: Nuclear receptor subfamily 1 group I member 3 (Homo sapiens) (UniProt Q14994); assay: qHTS assay to identify small molecule antagonists of the constitutive androstane receptor (CAR) signaling pathway (AID 1224838);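 also: HepG2 cells stably expressing hCAR with CYP2B6 luciferase reporter stimulated by CITCO; nearly all actives have a fitted effect of over 40% in size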; also: potency is read from the fitted curve at half-maximal effect
Sequence of Nuclear receptor subfamily 1 group I member 3 (Homo sapiens) (Q14994 whole entry, looked up): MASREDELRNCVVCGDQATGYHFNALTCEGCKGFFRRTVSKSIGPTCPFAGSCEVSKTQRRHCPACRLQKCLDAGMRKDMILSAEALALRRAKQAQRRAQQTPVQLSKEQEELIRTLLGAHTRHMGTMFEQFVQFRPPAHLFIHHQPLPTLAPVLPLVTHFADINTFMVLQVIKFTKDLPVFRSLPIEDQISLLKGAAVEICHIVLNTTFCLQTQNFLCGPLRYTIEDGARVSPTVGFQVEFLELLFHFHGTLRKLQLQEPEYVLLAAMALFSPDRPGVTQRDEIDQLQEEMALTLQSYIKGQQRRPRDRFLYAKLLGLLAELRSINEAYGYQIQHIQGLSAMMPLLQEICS
Summary of the method: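 Read-out: ONE-Glo luciferase luminescence after 30 min at room temperature. HepG2-CYP2B6-hCAR double-stable cells, compounds in 15-point titration plus 50 nM CITCO final, 24 h at 37 C/5% CO2.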

[14] = biological target: Nuclear receptor subfamily 1 group I member 3 (Homo sapiens) (UniProt Q14994); assay: qHTS assay to identify small molecule agonists of the constitutive androstane receptor (CAR) signaling pathway (AID 1224839);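 also: HepG2 cells stably carrying human CAR and a CYP2B6 luciferase reporter; nearly all actives have a fitted effect of over 15% in size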
Summary of the method: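 Cells were plated and incubated 4 hrs, then dosed with compounds at 15 concentrations. PK11195 was added to 0.75 uM final. After 24 hrs at 37 C, luciferase luminescence was measured.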

[15] = qHTS assay to identify small molecule antagonists of the estrogen related receptor signaling pathway with the pleiotropic PPARgamma coactivator (PGC) from Tox21 10K library - cell viability counter screen (AID 1224840; active = well fitted cell-killing curve with a large enough effect in the repeat runs, not every such curve was filed as active; also: nearly all actives have a fitted effect of over 40% in size; also: potency is read from the fitted curve at half-maximal effect)
Summary of the method: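 Fluorescence read-out of CellTiter-Fluor viability reagent, added after cells had been exposed to compound in DMSO for 17.5 h at 37 C; 30 min development at 37 C/5% CO2. Cells: PGC/ERR line, 2,000/well.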

[16] = qHTS assay to identify small molecule antagonists of the estrogen related receptor signaling pathway with the pleiotropic PPARgamma coactivator (PGC) from Tox21 10K library (AID 1224841; call rule not given here; also: potency is read from the fitted curve at half-maximal effect)
Summary of the method: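 Luminescence read-out (One-Glo luciferase reagent, 30 min at room temperature) from PGC/ERR cells exposed to DMSO-dissolved test compounds for 18 h at 37 C; cells, 2,000 per well, had been preincubated 6 h before compound transfer.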

[17] = qHTS assay to identify small molecule agonists of the estrogen related receptor signaling pathway with the pleiotropic PPARgamma coactivator (PGC) from Tox21 10K library (AID 1224842); also: nearly all actives have a fitted effect of over 15% in size
Summary of the method: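 Luminescence from One-Glo (30 min, room temperature) measured after PGC/ERR cells had 18 h at 37 C with pinned compound (23 nL in DMSO). Cells had been seeded at 2,000 per well and pre-incubated 6 h.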

[18] = biological target: Thyrotropin receptor (Homo sapiens) (UniProt P16473); assay: qHTS assay to identify small molecule agonists of the thyroid stimulating hormone receptor (TSHR) signaling pathway (AID 1224843; calls by dose curve; also: nearly all actives have a fitted effect of over 45% in size; also: potency is read from the fitted curve at half-maximal effect)
Sequence of Thyrotropin receptor (Homo sapiens) (P16473 whole entry, looked up): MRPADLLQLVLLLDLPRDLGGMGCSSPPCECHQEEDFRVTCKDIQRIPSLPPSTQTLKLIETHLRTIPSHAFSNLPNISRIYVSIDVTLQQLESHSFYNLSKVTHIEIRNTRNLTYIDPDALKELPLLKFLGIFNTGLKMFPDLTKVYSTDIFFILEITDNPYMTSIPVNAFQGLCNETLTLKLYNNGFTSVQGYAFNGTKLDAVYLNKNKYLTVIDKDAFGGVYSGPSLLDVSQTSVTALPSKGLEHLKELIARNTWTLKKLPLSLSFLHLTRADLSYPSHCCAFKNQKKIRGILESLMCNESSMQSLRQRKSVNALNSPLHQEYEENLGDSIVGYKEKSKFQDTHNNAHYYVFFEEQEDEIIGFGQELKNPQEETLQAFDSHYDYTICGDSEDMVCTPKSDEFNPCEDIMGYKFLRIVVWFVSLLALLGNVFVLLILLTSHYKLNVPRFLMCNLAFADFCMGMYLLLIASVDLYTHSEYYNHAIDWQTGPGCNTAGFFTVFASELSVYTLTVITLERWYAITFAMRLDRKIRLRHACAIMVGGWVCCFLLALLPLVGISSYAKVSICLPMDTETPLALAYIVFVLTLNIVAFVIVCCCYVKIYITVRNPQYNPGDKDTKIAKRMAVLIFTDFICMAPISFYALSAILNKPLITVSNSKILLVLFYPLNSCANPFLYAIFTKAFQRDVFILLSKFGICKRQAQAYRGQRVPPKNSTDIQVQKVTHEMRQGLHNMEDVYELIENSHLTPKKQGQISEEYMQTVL
Summary of the method: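 Agonist activity read as cAMP rise via d2/cryptate HTRF competition, 1 h room-temperature detection, in HEK293 cells expressing TSHR. Fifteen-point titrations, each run in triplicate, with a 30 min room-temperature incubation beforehand.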

[19] = qHTS assay to identify small molecule agonists of the hypoxia (HIF-1) signaling pathway - cell viability counter screen (AID 1224844; calls by dose curve; also: nearly all actives have a fitted effect of over 50% in size; also: potency is read from the fitted curve at half-maximal effect)
Summary of the method: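 CellTiter-Glo luminescence read-out, 30 min RT, taken in the same wells as the beta-lactamase HRE reporter assay; HRE-bla ME-180 cells, 0.5% dialyzed FBS, 17 hr compound treatment at 37C, 5% CO2.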

[20] = biological target: Luciferin 4-monooxygenase (Photinus pyralis) (UniProt P08659); assay: qHTS assay to identify small molecule inhibitors of firefly luciferase (AID 1224835); also: nearly all actives have a fitted effect of over 25% in size; also: potency is read from the fitted curve at half-maximal effect
Sequence of Luciferin 4-monooxygenase (Photinus pyralis) (P08659 whole entry, looked up): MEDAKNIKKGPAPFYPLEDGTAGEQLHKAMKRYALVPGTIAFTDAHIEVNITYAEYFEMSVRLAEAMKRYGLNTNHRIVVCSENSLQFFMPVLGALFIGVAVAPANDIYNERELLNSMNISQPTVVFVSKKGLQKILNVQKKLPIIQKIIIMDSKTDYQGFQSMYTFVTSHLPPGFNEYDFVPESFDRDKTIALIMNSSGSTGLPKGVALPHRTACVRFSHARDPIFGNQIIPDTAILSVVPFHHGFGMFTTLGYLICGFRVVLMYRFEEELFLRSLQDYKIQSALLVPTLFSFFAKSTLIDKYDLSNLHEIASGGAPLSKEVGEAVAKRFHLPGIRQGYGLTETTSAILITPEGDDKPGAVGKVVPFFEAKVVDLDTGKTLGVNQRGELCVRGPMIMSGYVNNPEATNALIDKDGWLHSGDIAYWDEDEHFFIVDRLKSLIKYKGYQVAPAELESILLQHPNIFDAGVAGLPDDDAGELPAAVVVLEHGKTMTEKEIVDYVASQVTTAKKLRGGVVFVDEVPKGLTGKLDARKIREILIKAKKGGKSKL
Summary of the method: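 Inhibition of purified Photinus luciferase is measured by luminescence. Substrate levels (D-luciferin, ATP) sit at their KM values. Each compound is tested in a concentration series.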

Measured: Potency

O=C(O)c1nn(Cc2ccc(Cl)cc2Cl)c2ccccc12
68.1 µM (active) and inactive: [16]
not listed: [20]
inactive: all other assays above

ClC(Cl)(Cl)Br
not listed: [5] | [6] | [7] | [8] | [9] | [16] | [17]
inactive: all other assays above

N#Cc1c(Cl)c(Cl)c(Cl)c(C#N)c1Cl
active: [1] 6.05 µM and 4.9 µM | [2] 37.8 µM and 38.6 µM | [3] 3 µM and 3.06 µM | [4] 847 nM and 486 nM | [10] 7.55 µM and 21.7 µM | [12] 15.1 µM and 9.69 µM | [13] 5.34 µM and 4.33 µM | [15] 4.24 µM and 6.11 µM | [18] 2.68 µM and 3.86 µM | [19] 3.03 µM and 3.09 µM
inactive: [20] | [14]

CCCCOCC1CO1 (centres undefined)
not listed: [5] | [6] | [7] | [8] | [9] | [20]
inactive: all other assays above

ClC(Cl)=C(Cl)C(Cl)=C(Cl)Cl
inactive: [1] | [2] | [3] | [4] | [10] | [20] | [11] | [12] | [15] | [18] | [19]

COP(=S)(OC)Oc1ccc(S(=O)(=O)N(C)C)cc1
not listed: [5] | [6] | [7] | [8] | [9]
inactive: all other assays above

COc1ccc(O)c(C(C)(C)C)c1
inactive: [1] | [2] | [3] | [4] | [10] | [20] | [12] | [13] | [14] | [15] | [19]

OC(c1ccc(Cl)cc1)(c1cncnc1)c1ccccc1Cl (centres undefined)
24.8 µM (active) and inactive: [16]
81.1 µM (active) and inactive: [20]
active: [10] 27.8 µM and 43.3 µM | [12] 55.4 µM
62.2 µM (active) and inactive: [13]
inactive: [1] | [2] | [4] | [11] | [14] | [17] | [19]
27.8 µM (active) and inactive: [3]

CC(C)(C#N)N=NC(C)(C)C#N
not listed: [5] | [6] | [7] | [8] | [9] | [11] | [16] | [17]
inactive: all other assays above

C[C@]12CCC(=O)C=C1CC[C@@H]1[C@@H]2CC[C@@]2(C)[C@H]1CC[C@]2(C)O
active: [3] 43.6 µM
not listed: [5] | [6] | [7] | [9] | [16] | [17] | [20]
inactive: all other assays above

C[C@]12CC[C@H]3[C@@H](CCC4=CC(=O)CC[C@@H]43)[C@@H]1CC[C@@H]2O
active: [3] 48.1 µM
not listed: [5] | [6] | [7] | [8] | [9] | [11] | [16] | [17]
inactive: all other assays above

CC1=C(C(=O)Nc2ccccc2)SCCO1
inactive: [1] | [2] | [3] | [10] | [12] | [15] | [16] | [17] | [18] | [19]
active: [4] 15.6 µM | [20] 36.2 µM and 44.8 µM

Cn1c(-c2ccccc2)cc(-c2ccccc2)[n+]1C
active: [16] 8.62 µM and 27.3 µM
not listed: [5] | [6] | [7] | [8] | [9]
inactive: all other assays above

CCOP(=O)(OCC)OCC
not listed: [5] | [6] | [7] | [8] | [9]
inactive: all other assays above

CCOC(=O)c1ccccc1N
not listed: [5] | [6] | [7] | [8] | [9] | [16] | [17] | [20]
inactive: all other assays above

CC(C)COC(=O)c1ccccc1C(=O)OCC(C)C
inactive: [1] | [2] | [3] | [4] | [10] | [20] | [11] | [12] | [15] | [18] | [19]

CCOP(=S)(OCC)OP(=S)(OCC)OCC
not listed: [5] | [6] | [7] | [8] | [9] | [20]
inactive: all other assays above
